# This is one part of the list. No count for the full screen is at hand.
# B1: VH:VL chains; a variant is named by its letters at X, in order (parent)
# chain 1: QVQLVQSGAEVKKPGASVKVSCKASGYTFTDYXMHWVRQAPGQGLEWMGXVNPNXXXTTYNQKFEGRVTMTTDTSTSTAYMELRSLRSDDTAVYYCARXNXLDXWGQGTTVTVSS
# chain 2: DIQMTQSPSSLSASVGDRVTITCSVSSSVSSIYLHWYQQKPGKAPKLLIYSTSNLASGVPSRFSGSGSGTDFTLTISSLQPEDFATYYCQVYSGYPLTFGGGTKVEIK
# Variants of: B1
# Test: yeast display scFab, FACS + sequencing
# Details: with MET
# In short: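 Antigen binding was called positive for sequences present in both antigen-positive samples and negative for those present only in the input. These calls came from deep sequencing, in two replicates, of round-3 sorted and input populations from a heavy-chain CDR mutant scFab yeast surface library. The library was first enriched twice magnetically on HGFR-Fc-coated Protein A beads and then by FACS, gating the top 50% antigen-positive cells after 3 h labelling at room temperature with 1 nM HGFR-Fc plus anti-Myc in PBSB with 1% milk.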
row,Variant,antigen binding call
1,SGGRTYGV,no binding
2,YRGRGDSV,binds
3,YRGGGDWV,binds
4,YEGGGDWV,no binding
5,YRGGDDSV,no binding
6,VRGGGDWV,no binding
7,YRGGGDSV,binds
8,YTGGGDGV,no binding
9,YTETGDSV,no binding
10,SETKGDWA,no binding
11,VTTKSDAV,no binding
12,DEKGGSSA,no binding
13,DTTRGAVA,no binding
14,YRRGDAWY,binds
15,FRKRGAWY,binds
16,FRRGGAWY,binds
17,FRAGGAWY,binds
18,DRRGDAVY,no binding
19,YAGGGDGA,no binding
20,FRRRGAWY,binds

row,Variant,antigen binding call
1,FRGEAVVY,no binding
2,YRRGGAWY,binds
3,FRTKAAVY,no binding
4,FTKGSAGY,no binding
5,FRRGGAGY,binds
6,FRAGGAVY,binds
7,VAGGDDGA,no binding
8,FGGENDGD,no binding
9,VRKRGSSS,binds
10,VGGTSSSS,no binding
11,VRTRGSSS,binds
12,DETGNVWF,no binding
13,VTGEDDAA,no binding
14,DAGGADVA,no binding
15,YRAGSAAD,binds
16,YRAGDAAD,binds
17,YRARSALD,binds
18,YREGDAAD,no binding
19,YRARSAAD,binds
20,YAARAALD,no binding

row,Variant,antigen binding call
1,DAGGGYSV,no binding
2,DKEGGSSA,no binding
3,DKTGNDVV,no binding
4,AATRNVGV,no binding
5,YAARAAVD,no binding
6,YRARSAVD,binds
7,VGGTSDGV,no binding
8,DKGRSAGD,no binding
9,YKGRDALD,binds
10,YKGRDAGD,binds
11,YKGRDASD,no binding
12,YKGRDAWD,binds
13,YKGRDDVA,no binding
14,SGKKAVWV,no binding
15,VEAGDDVY,no binding
16,VTGANDWV,no binding
17,SKGRSDVV,no binding
18,VTGEDAGA,no binding
